Laboratory results from PubChem BioAssay AID493073 (Broad Institute, 2011).
Hit rate of the full screen: of about 1,200 compounds, about 810 (68%) were called active. The rule behind the calls is not given here. The set was probably picked from earlier hits. The list is a sample of the results. Entries with a potency or affinity are not part of this list.

Assay: TRPM1 promoter luciferase signal decrease, dose response, MITF inhibitor project, cell-based, SK-MEL-5, cherry-picked, set 3 (AID 493073)
Settings: SK-MEL-5 TRPM1 promoter luciferase, 24 h; series mostly up to 35 µM; activity change, negative = inhibition: at the top concentration

Activity change, negative = inhibition, inactive:
O=C(/C=C/c1ccc2c(c1)OCCO2)c1ccccc1 -51.6%
O=C(Nc1ccccc1F)c1ccc2c(c1)OCO2 -47.3%
CC(=O)N(c1nnc(-c2cccc(C)c2)s1)C1CCCC1 101%
C/C(=N\Nc1nccnc1Cl)c1ccc(O)c(C)c1 91.9%
COc1ccc(C(=O)CN2Cc3ccccc3C2=N)cc1 76.8%
CCCOc1ccc(-c2c(=O)n(O)c3ccccc3[n+]2[O-])cc1 37.1%
CN1CCN(CCCOc2ccc(-c3ccccc3)cc2)CC1 13.4%
O=C(c1ccc(F)cc1)N1CCC(c2ccccc2)C1 (centres undefined) 104%
COc1ccc(NC(=O)c2cc3ccccc3oc2=O)c(OC)c1 52.2%
COc1ccc2oc(=O)c(C(=O)Nc3ccccc3C)cc2c1 -2.57%
COc1ccc(N/C=C\C(=O)c2ccc3ccccc3c2)cc1 88.6%
COc1ccc(COC(=O)c2n[nH]c3ccccc23)cc1F 47.7%
Cc1ccc(C(CNS(=O)(=O)c2ccc(Br)cc2)N2CCN(C)CC2)cc1 (centres undefined) -81.2%
COc1ccc(/C=C/c2cc(C(F)(F)F)on2)cc1 107%
Cc1cccc(OCc2nc3ccccc3n2C)c1 -19.5%
O=C(/C=C/c1ccc2c(c1)OCO2)N1CCCCC1 62.1%
O=C(Nc1ccccc1)C1Cc2ccccc2CN1C(=O)c1ccco1 (centres undefined) 73.5%
CC(=O)Oc1ccc(C)cc1-n1nc2ccccc2n1 65.9%
CC(C)C(=O)Nc1ccc2nn(-c3ccc(F)cc3)nc2c1 7.63%
CCOCCCNC(=O)/C(C#N)=C/c1ccc([N+](=O)[O-])o1 -96.3%
CCOC(=O)c1sc(NC(=O)Nc2ccc(Cl)cc2)nc1C 96.9%
COc1ccc2oc(=N)c(C(=O)Nc3ccccc3Cl)cc2c1 21.5%
CCOC(=O)c1ccc2nc(C)c(CCC(C)=O)c(Cl)c2c1 105%
O=C(Cc1ccccc1)Nc1ccc(NC(=O)c2ccco2)nc1 -37.9%
Cc1nc(NCCOc2ccccc2)sc1C(=O)Nc1ccccc1 46.1%
Cn1c(/C(C#N)=C/c2ccc(-c3ccc(S(N)(=O)=O)cc3)o2)nc2ccccc21 -79.9%
COc1ccc(/C=N/Nc2ccccn2)cc1OC 97.2%
S=c1[nH]nc(-c2ccco2)n1/N=C/C(Cl)=C/c1ccccc1 77.9%
Nc1ccccc1SC1CC(=O)N(c2ccc3c(c2)OCCO3)C1=O (centres undefined) 82.2%
COc1ccccc1N1CCN(/N=C/c2cccc(Cl)c2)CC1 132%
Cc1csc(NC(=O)Cc2c(F)cccc2Cl)n1 78.6%
Clc1ccc(-c2noc(CN3CCOCC3)n2)cc1 81.6%
O=C(CC(=O)c1ccccc1)Nc1ccccc1 12.2%
Cc1ccc(NC(=O)c2cnc3ccccc3n2)cc1C 44.3%
COc1ccc(-c2noc(-c3cccs3)n2)cc1OC 95.4%
Cc1[nH]nc(Nc2ccc(Br)cc2)c1[N+](=O)[O-] 91.7%
CCc1nc2oc3ccc(C)cc3c(=O)c2cc1C(=O)OC 89.6%
CCOc1ccc2nc(NC(=O)Cc3cccs3)sc2c1 92.9%
CS/C(N)=N/N=C/c1ccc2c(c1)OCO2 103%
COc1cccc(/C=N/Nc2nc3ccccc3[nH]2)c1OC 125%
COc1ccccc1N1CCN(/N=C\c2ccccc2)CC1 104%
COC(=O)c1ccc(/C=N/Nc2nc(C)c(C)s2)cc1 36%
CC(C)c1ccc(C(=O)Nc2cccnc2)cc1 12.8%
O=C(Nc1ccc(Br)cc1)c1ccc2c(c1)OCO2 39.3%
O=C(CSc1nc2ccccc2[nH]1)c1ccc2c(c1)OCO2 102%
CCOc1ccc2cc(C#N)c(SCC(=O)OC)nc2c1 112%
CC(=O)Nc1ccc(-c2nc3ccccc3o2)cc1 57.7%
Cc1occc1C(=O)N/N=C/c1ccc(OCc2ccccc2)cc1 87.6%
CCc1nc2oc3ccccc3c(=O)c2cc1C(=O)OC 12.5%
Cc1nc(-c2ccccn2)sc1C(=O)Nc1ccc(F)cc1F 45.1%
COc1ccc(-c2csc(Nc3ccccn3)n2)cc1OC -24.3%
COCn1c(COc2ccccc2)nc2ccccc21 71.5%
Cc1ccc(-n2cc(CNCCCn3cccn3)c(-c3cccc(C)c3)n2)cc1 -100%
Cc1oc(=O)c(NC(=O)c2ccccc2)cc1C(=O)c1ccccc1 90.5%
CN(C)c1ccc(/C=N/N2CCN(c3ccccn3)CC2)cc1 80.7%
CN(C)c1ccc(NC(=O)Nc2ccc3c(c2)nnn3C)cc1 90.3%
CN(C)c1ccc(CNc2ccccn2)cc1 108%
CC(C)OC(=O)CSc1nc2cc3c(cc2cc1C#N)OCO3 69%
O=C(Nc1ccc(N2CCOCC2)c(Cl)c1)c1cccc(F)c1 102%
Cc1ccc(N2C(=O)c3ccc(N)cc3C2=O)cc1C 101%
Oc1ccc(-c2nnc(SCC3CCCCC3)o2)cc1 108%
CCCC1=Nc2cc(C(=O)NCCN3CCCC3)ccc2Sc2ccccc21 -84%
COc1ccc(C[C@H]2CN3C(=NC[C@@H]3C(C)C)N2CCNC(=O)c2ccc(C)c(Br)c2)cc1 -111%
COc1ccc(/C=C2\Sc3ccc(C(=O)NCCN4CCCCCC4)cc3N(C)C2=O)cc1 -76.3%
CCN1CCN(CCCNC(=O)c2ccc3c(Cl)c4c(nc3c2)CCCC4)CC1 -101%
Cc1ccc(-c2noc(-c3ccno3)n2)cc1 83.1%
Cc1ccc2[nH]c(=O)c(CN(CCCN(C)C)C(=O)Nc3cccc(Cl)c3)cc2c1 -105%
O=C(NCc1ccc2c(c1)OCO2)c1cc(=O)[nH]c2ccccc12 0.381%
Nc1c(N(CCC2=CCCCC2)C(=O)COc2ccc(F)cc2)c(=O)[nH]c(=O)n1Cc1ccccc1 -94.3%
O=C(NCc1csc(-c2cccs2)n1)C1CCC1 76.4%
CCOc1ccc(NC(=O)c2ccc3snnc3c2)cc1 -60.8%
O=C(Nc1ccc(Cl)cc1)OCc1ccccn1 105%
O=C(Nc1ccc2c(c1)OCCO2)c1cccc(Cl)c1Cl 22.9%
O=C(Nc1ccc2c(c1)OCCO2)c1ccoc1 39.9%
O=C1CN(c2ccccc2)C(=S)N1C(=O)c1ccccc1 75%
COc1ccc(NC(=O)c2cc(F)cc(F)c2)cc1Cl -77.3%
O=[N+]([O-])c1ccc(N/N=C/C=C/c2ccco2)cc1 51%
CCN(CC)CC(=O)Nc1scc2c1c(=O)oc1ccccc12 129%
Fc1ccc(-c2nnc(-c3ccc(F)cc3)o2)cc1 47.1%
CCOC(=O)c1ccc(NC(=O)Cc2cccs2)cc1 77.7%
CCc1ccc(Nc2nc(C)cc(C)n2)cc1 83.9%
O=C(N/N=C/C(Cl)=C\c1ccccc1)c1cccs1 64.5%
C/C(=C\c1ccccc1)C(=O)Nc1ccc(Cl)cn1 47.7%
Brc1cccc(/C=N/Nc2nn[nH]n2)c1 -36.9%
Cc1ccc2cc(NC(=O)Cc3ccccc3)ccc2n1 76.3%
CN(c1cccc(NC(=O)COc2ccc(Cl)cc2Cl)c1)S(C)(=O)=O 40.2%
O=C(Nc1ccccc1)O/N=C/c1ccc(F)cc1 42.1%
O=C(N/N=C/c1ccccc1)c1ccco1 51.9%
O=C(C[n+]1cc(-c2ccc(F)cc2)n2c1CCC2)c1cccs1 47.1%
COc1cc(-c2nnc(-c3ccco3)o2)ccc1OCc1ccccc1 46.7%
COc1ccc(C(=O)Nc2ccc3ccccc3c2)cc1OC 80.8%
CCOC(=O)C1(Cc2ccccc2)CCCN(CCCn2cccn2)C1 (centres undefined) -1.67%
CCOc1ccc(-c2nnc(-c3cccs3)o2)cc1OCC 136%
O=C(COc1ccc2c(c1)CCC2)N1CCc2ccccc21 100%
Oc1cc(NCc2cccnc2)ccc1-c1nc2ccccc2o1 15.3%
O=C(Nc1ccccc1Cl)c1cc(=O)c2ccccc2o1 -80.1%
Cc1ccc2nc(-c3cccnc3)oc2c1 15.7%
CC(C)c1ccc(CNc2ncccn2)cc1 103%
COCc1nc(-c2ccc(-c3ccccc3)nc2OC)no1 6%
COc1cc(CN2CCC(Cc3ccccc3)CC2)cc(OC)c1OC 102%
COc1ccc(S(=O)NC2CCCCC2)c(OC)c1C (centres undefined) 21.7%
O=C(CCCCC(=O)NN=Cc1ccccc1O)NN=Cc1ccccc1O 23.5%
CC(C)C(NC(=O)OCc1ccccc1)C(=O)OCC(=O)N1CCCCC1 (centres undefined) 5.47%
Cc1ccc2c(COC(=O)c3n[nH]c4ccccc34)cc(=O)oc2c1 114%
N#Cc1ccc(-c2cccnc2)nc1SCC(=O)c1ccccc1 33.3%
O=C(CCCCl)NC(=S)Nc1ccc(N2CCOCC2)cc1 13.8%
CS(=O)(=O)c1ncc(Cl)c(C(=O)Nc2ccc3ccccc3c2)n1 -108%
CCNc1nc(N)c(C(=O)c2ccc(Cl)s2)s1 45.7%
COc1ccc(-c2nc(-c3ccncc3)no2)cc1OC 111%
c1ccc(OCc2nn3c(-c4ccccn4)nnc3s2)cc1 51%
COc1cccc(/C=N/NC(=O)CN2CC(c3ccccc3)CC2=O)c1OC (centres undefined) -2.27%
Cc1cc(/C=C(\C#N)C(=O)O)c(C)n1CC(C)C 8.27%
CSCCNC(=O)c1ccc2nc(Cc3ccccc3F)oc2c1 85.4%
O=C(Nc1ccc2nc(-c3ccccc3)[nH]c2c1)c1ccco1 128%
Cc1nc2ccc(NC(=O)c3ccco3)cc2nc1C 7.37%
Cc1nc(NC(=O)C2CC2)sc1C(=O)Nc1ccccc1Cl 64.3%
CN(C)c1ccc(/C=N\NC(=O)c2cccc3cc[nH]c23)cc1 27.5%
O=C(CSCc1c(F)cccc1F)Nc1ccccc1 134%
O=C(CCC1CCCN(C(=O)c2cc3ccccc3o2)C1)NCc1ccc(F)c(F)c1 (centres undefined) 3.79%
CN(C)CCCNc1nc2sc3c(c2c(=O)n1CCc1ccccc1)CCCCC3 -102%
CCOC(=O)C1CCCN(C(=O)C2CCN(S(=O)(=O)CC)CC2)C1 (centres undefined) 93%
N/C(=N\OC(=O)c1ccc(Cl)cc1Cl)c1ccncc1 21.6%
CC(C)S(=O)(=O)c1csc(C(=O)Nc2ccc(F)cc2)c1N 52%
C/C(=N\Nc1cc(N2CCOCC2)ncn1)c1ccccc1 65.8%
